Experimental data from the supplement of paper PMC10849652.
Of roughly 8,800 targets only a part is listed; those with a hit were picked by preference. About 0.5% of all pairs of compound and target were hits.

What was measured:
Test in all cases: log2 fold change, soluble protein after heating vs DMSO (PISA); higher = thermal stabilisation; K562 lysate, 10 uM; active = over 0.2 and 3.5 SD of the protein, either way, in both replicates (recomputed)
dasatinib = compound: Cc1nc(Nc2ncc(C(=O)Nc3c(C)cccc3Cl)s2)cc(N2CCN(CCO)CC2)n1 [dasatinib]
Outline: (§1)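 K562 pellets were dounce-homogenised in PBS pH 7.4 containing 1 mM MgCl2, and the crude extract, at 1 mg/mL protein, was exposed to 10 μM compound for 30 min. Aliquots were heated for 3 min across 48°C-58°C, pooled, brought to 0.5% NP-40 at 4°C and spun at 21,000xg for 90 min, with the supernatant taken as soluble protein. TMTpro 16plex LC-MS/MS with equalised channel sums quantified that protein. Values are log-two fold changes in thermal stability relative to solvent controls, taken from duplicates.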

[1] = compound: Cn1cc(-c2ccc3c(c2)CCN3C(=O)Cc2cccc(C(F)(F)F)c2)c2c(N)ncnc21
Outline: as §1

quisinostat = compound: Cn1cc(CNCC2CCN(c3ncc(C(=O)NO)cn3)CC2)c2ccccc21 [quisinostat]
Outline: as §1

[2] = compound: NC(=O)Nc1cc(-c2cccc(F)c2)sc1C(=O)N[C@H]1CCCNC1
Outline: as §1

[3] = compound: NC(=O)c1cnc(N[C@@H]2CCCC[C@@H]2N)nc1Nc1cccc(-n2nccn2)c1
Outline: as §1

[4] = compound: NC1(c2ccc(-c3nc4ccn5c(=O)[nH]nc5c4cc3-c3ccccc3)cc2)CCC1
Outline: as §1

[5] = compound: NCC(=O)Nc1ccc(-n2nc(C(F)(F)F)cc2-c2ccc3c(ccc4ccccc43)c2)cc1
Outline: as §1

vorinostat = compound: O=C(CCCCCCC(=O)Nc1ccccc1)NO [vorinostat]
Outline: as §1

silmitasertib = compound: O=C(O)c1ccc2c(c1)nc(Nc1cccc(Cl)c1)c1ccncc12 [silmitasertib]
Outline: as §1

[6] = compound: O=C1NC(=O)C(c2cnc3ccccn23)=C1c1cn2c3c(cc(F)cc13)CN(C(=O)N1CCCCC1)CC2
Outline: as §1

entospletinib = compound: c1cn2cc(-c3ccc4cn[nH]c4c3)nc(Nc3ccc(N4CCOCC4)cc3)c2n1 [entospletinib]
Outline: as §1

nilotinib = compound: Cc1cn(-c2cc(NC(=O)c3ccc(C)c(Nc4nccc(-c5cccnc5)n4)c3)cc(C(F)(F)F)c2)cn1 [nilotinib]
Outline: as §1

[7] = compound: Cc1nc(Nc2n[nH]c3c2CN(C(=O)N[C@H](CN(C)C)c2ccccc2)C3(C)C)c2sccc2n1
Outline: as §1

[8] = compound: Cc1ncc(-c2ccnc(Nc3ccc(S(C)(=O)=O)cc3)n2)n1C(C)C
Outline: as §1

tipifarnib = compound: Cn1cncc1[C@@](N)(c1ccc(Cl)cc1)c1ccc2c(c1)c(-c1cccc(Cl)c1)cc(=O)n2C [tipifarnib]
Outline: as §1

Measured: log2 fold change

KDM5B isoform 2 (UniProt Q9UGL1)
UniProt Q9UGL1, sequence (Q9UGL1 whole entry, looked up): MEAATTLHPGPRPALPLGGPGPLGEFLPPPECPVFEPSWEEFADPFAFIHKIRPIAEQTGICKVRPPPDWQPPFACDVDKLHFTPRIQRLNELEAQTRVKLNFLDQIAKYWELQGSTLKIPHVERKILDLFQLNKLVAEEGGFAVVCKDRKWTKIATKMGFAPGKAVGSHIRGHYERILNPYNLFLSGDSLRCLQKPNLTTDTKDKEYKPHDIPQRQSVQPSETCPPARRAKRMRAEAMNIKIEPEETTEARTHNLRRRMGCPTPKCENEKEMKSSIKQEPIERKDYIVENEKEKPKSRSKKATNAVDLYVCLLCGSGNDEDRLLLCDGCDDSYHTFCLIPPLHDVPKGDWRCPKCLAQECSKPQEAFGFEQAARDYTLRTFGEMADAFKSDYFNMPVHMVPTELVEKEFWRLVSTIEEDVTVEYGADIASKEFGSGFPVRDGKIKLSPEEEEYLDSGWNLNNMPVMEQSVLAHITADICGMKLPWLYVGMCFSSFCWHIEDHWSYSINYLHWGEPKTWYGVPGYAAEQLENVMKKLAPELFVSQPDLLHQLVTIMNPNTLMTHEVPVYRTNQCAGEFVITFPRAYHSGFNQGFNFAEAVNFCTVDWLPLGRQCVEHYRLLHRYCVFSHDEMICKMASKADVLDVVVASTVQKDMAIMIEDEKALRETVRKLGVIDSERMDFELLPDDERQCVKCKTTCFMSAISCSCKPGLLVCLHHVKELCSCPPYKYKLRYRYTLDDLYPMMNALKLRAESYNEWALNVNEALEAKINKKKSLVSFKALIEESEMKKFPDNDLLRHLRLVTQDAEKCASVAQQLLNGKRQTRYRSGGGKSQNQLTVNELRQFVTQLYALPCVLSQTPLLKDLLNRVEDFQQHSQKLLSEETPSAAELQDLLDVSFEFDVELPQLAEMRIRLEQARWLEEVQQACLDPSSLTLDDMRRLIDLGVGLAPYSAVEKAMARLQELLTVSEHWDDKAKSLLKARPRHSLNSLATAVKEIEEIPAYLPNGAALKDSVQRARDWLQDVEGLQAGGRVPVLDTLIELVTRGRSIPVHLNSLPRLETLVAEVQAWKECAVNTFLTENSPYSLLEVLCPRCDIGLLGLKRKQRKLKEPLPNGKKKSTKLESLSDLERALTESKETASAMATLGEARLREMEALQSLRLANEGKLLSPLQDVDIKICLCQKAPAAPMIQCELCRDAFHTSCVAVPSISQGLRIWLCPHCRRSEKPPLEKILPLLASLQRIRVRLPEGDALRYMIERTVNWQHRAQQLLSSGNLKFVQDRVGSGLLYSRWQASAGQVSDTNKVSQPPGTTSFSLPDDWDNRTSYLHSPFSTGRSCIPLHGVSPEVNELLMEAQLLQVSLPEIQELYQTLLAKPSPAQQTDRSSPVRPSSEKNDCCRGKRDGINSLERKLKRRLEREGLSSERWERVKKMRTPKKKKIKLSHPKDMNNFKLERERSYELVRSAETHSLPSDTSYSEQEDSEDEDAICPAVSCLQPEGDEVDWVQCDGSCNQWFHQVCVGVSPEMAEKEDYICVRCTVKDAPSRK
inactive: dasatinib 0.021 | [1] -0.049 | quisinostat -0.117 | [2] -0.085 | [3] 0.034 | [4] -0.049 | [5] 0.11 | vorinostat 0.085 | silmitasertib -0.018 | [6] 0.116 | entospletinib -0.037

ITM2B (UniProt Q9Y287)
UniProt Q9Y287, sequence (Q9Y287 whole entry, looked up): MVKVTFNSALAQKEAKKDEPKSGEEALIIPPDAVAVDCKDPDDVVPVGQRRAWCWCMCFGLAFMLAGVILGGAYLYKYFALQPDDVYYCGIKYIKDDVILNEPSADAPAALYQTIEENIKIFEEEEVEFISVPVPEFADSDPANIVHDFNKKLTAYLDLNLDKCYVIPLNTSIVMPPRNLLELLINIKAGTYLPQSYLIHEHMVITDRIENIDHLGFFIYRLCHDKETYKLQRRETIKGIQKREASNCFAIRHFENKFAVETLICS
inactive: nilotinib 0.012 | [7] -0.028 | dasatinib 0.023 | [8] -0.002 | [1] -0.031 | quisinostat 0.015 | tipifarnib -0.012 | [2] 0.018 | [4] -0.024 | [5] -0.101 | vorinostat 0.141 | silmitasertib 0.013 | [6] 0.004

IGF2BP2 isoform 6 (UniProt Q9Y6M1)
UniProt Q9Y6M1, sequence (Q9Y6M1 whole entry, looked up): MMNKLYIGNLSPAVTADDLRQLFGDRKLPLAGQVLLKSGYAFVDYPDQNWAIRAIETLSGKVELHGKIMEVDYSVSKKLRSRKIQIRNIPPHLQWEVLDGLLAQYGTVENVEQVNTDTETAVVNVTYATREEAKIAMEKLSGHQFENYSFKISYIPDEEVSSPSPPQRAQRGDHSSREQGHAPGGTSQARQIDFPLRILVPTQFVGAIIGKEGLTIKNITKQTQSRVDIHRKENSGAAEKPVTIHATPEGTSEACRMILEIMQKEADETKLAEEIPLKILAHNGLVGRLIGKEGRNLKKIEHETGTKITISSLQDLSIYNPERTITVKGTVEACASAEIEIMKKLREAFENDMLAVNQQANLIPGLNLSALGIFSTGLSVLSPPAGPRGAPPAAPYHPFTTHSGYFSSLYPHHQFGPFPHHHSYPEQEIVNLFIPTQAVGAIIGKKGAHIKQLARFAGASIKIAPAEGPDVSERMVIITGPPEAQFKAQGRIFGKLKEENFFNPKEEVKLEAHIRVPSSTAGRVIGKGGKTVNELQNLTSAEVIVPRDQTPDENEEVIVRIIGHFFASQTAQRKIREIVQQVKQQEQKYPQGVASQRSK
inactive: [3] 0.079

HDAC2 (UniProt Q92769)
UniProt Q92769, sequence (Q92769 whole entry, looked up): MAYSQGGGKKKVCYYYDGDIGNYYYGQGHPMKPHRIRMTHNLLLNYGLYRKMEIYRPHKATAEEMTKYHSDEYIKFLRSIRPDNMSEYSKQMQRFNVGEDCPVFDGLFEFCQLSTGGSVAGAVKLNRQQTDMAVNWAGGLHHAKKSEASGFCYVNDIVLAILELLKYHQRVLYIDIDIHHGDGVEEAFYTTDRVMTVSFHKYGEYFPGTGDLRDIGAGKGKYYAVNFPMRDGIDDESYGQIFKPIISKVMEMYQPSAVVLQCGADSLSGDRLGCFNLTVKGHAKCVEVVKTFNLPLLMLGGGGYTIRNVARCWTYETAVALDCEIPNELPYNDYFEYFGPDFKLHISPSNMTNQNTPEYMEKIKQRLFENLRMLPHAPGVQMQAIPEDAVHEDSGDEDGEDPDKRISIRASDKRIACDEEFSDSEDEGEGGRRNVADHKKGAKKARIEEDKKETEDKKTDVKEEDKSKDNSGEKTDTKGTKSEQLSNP
active: quisinostat 0.635
inactive: nilotinib -0.022 | [7] 0.014 | dasatinib -0.024 | [8] -0.013 | [1] 0.044 | tipifarnib -0.011 | [2] 0.018 | [3] 0.001 | [4] -0.031 | [5] 0.001 | silmitasertib -0.002 | [6] 0.057 | entospletinib -0.005

HNRNPM (UniProt M0R019)
inactive: [5] -0.198

HDAC3 (UniProt E7ESJ6)
inactive: [3] 0.058
